Results published in ChEMBL document CHEMBL4513216, “Probing the Open Global Health Chemical Diversity Library for Multistage-Active Starting Points for Next-Generation Antimalarials” (ACS Infect Dis, 2020).
Hit rate of the full screen: of about 68,000 compounds, about 2,700 (4%) showed an effect of 50% or more. The sample holds strong results, similar compounds and a random draw of the others, so the mix is not that of the screen.

tested on: Plasmodium berghei; assay: Screen against P. berghei liver stage (PbLuc), transformed with Luciferase, at 2uM; assay type: functional, HepG2; conditions: tested at 2 uM

Compound | INHIBITION [%]
CC(Cn1ccnc1)NCc1csc2c1CCCC2 (centres undefined) | 66.4
Cc1ccc(NC2CCN(C(=O)Cc3ccc(C)s3)CC2)nn1 | -19.35
Cc1cc(C)c2nc(CN3CCC(CN)C3)cc(O)c2c1 (centres undefined) | 25.06
COc1ccc(C2(C(=O)N3C[C@@H](C(=O)O)[C@H](C(C)C)C3)CC2)cc1 | 17.2
CS(=O)(=O)c1ccc(OCCCN2CCc3cncnc3C2)cc1 | 20.53
O=C(CN1C=Nc2ccccc2S1(=O)=O)NCc1ccccc1 | 33.61
Cn1cnc2c(N3CCCC3)nc(C3CCN(CC4CC4)CC3)cc21 | 25.94
Cc1ccc(C(=O)Nc2ccc(OC3CCN(C)CC3)cc2)c(C)c1 | 55.84
CCc1nnsc1C(=O)N(C)Cc1nnc2n1CCC2 | -8.74
c1cnc(N2CC3(CCN(C4CCOCC4)CC3)c3ccccc32)nc1 | -23.45
Cc1cc(C)n(CC2(CNC(=O)C(c3ccccc3C)N(C)C)CC2)n1 (centres undefined) | -14.49
CC(C)[C@@H]1CN(C(=O)CCc2ccc(F)cc2)C[C@H]1C(=O)O | 18.63
CN1C(=O)CCC12CCN(c1ccc(C#N)cn1)CC2 | 5.22
O=C(O)[C@]12CCCN(Cc3ccccc3)C[C@H]1CN(c1ncccn1)C2 | -0.75
Cc1ccc(CS(=O)(=O)CC(=O)NCc2ccccc2F)cc1 | 26.74
CN1C[C@@H](N)C[C@H]1C(=O)N1CCC(Cc2ccc(F)cc2)CC1 | 29.87
CCC(NC(=O)c1nn(C)cc1C(=O)O)c1ccccc1 (centres undefined) | 49.95
CCS(=O)(=O)Nc1ccc2[nH]c(C3CCC3)nc2c1 | 74.44
COc1ccc(OC)c(C2CCN(C(=O)C3CCC(O)CC3)C2)c1 (centres undefined) | 55.36
CCCN(Cc1ccc(C#N)cc1)Cc1nnsc1Cl | 20.14
O=C(Nc1cccc2c1CCCC2)c1cccnc1N1CCCNCC1 | 65.7
CC(C)c1nccc(C2CC(=O)Nc3n[nH]c(C4CCC4)c32)n1 (centres undefined) | 53.33
COc1cccc(OCC2CCCN(C(C)=O)C2)c1 (centres undefined) | 12.91
Cc1noc(C)c1C(=O)NCC(C)N(C)C (centres undefined) | 8.37
CCn1nc2c(cc1=O)CN(Cc1nc(-c3ccccn3)no1)CC2 | -27.03
COCC(=O)N1C[C@H]2CNC[C@@]2(C(=O)NCc2cc(C)n[nH]2)C1 | 40.51
Cc1ccc(NC(=O)c2ccc(=O)n(CC(=O)Nc3nccs3)n2)cc1 | -20.78

Compound | INHIBITION [%]
CCN1CCN(C(=O)c2nc(C)n(-c3ccccc3Cl)n2)CC1 | -18.67
Cc1nc(C)c(C(=O)N2CCCc3c(F)cccc32)o1 | 54.77
Cc1noc(-c2ccc(N3CCCC(C(=O)O)C3)nc2)n1 (centres undefined) | 25.69
Cc1cc(C2CCCN(C(=O)CCc3cscn3)C2)n[nH]1 (centres undefined) | -0.13
Cc1cccc(Nc2cccc(C3CCCN(Cc4ncc[nH]4)C3)n2)n1 (centres undefined) | 7.02
Cc1cn(CCn2ccnc2-c2sccc2C)nn1 | 59.08
CCN(CC)C(=O)c1cc(Br)cc(S(=O)(=O)N2CCOCC2)c1F | 0.48
Cc1cc2c(cc1Cl)C=CC1(CCN(CC(=O)N3CCOCC3)CC1)O2 | -4.78
Cc1cc(N2CCCC2c2cc(Nc3cnccn3)nc(C)n2)ncn1 (centres undefined) | 43.23
COc1cc(CCC(=O)N2CCC(c3cnccn3)CC2)on1 | -56.97
CCOC(=O)CN(C)C1CCc2ccccc21 (centres undefined) | 44.71
CN1CCN(C)C2(CCN(Cc3ccc(C4CCCCO4)o3)CC2)C1 (centres undefined) | -6.27
Cc1cc(C(=O)N(C)Cc2cccs2)nc(N2CCOCC2)n1 | -3.54
CCN1CCC12CCN(C(=O)c1ccsc1)C2 (centres undefined) | 13.75
Cn1ccc(C(=O)N2CCCC2c2cc[nH]n2)n1 (centres undefined) | 16.43
CNC(=O)C1CN(c2ccnc(C)n2)CCN1Cc1ccccc1 (centres undefined) | -10.89
Cn1cc(CN2CCCC3(CCN(C(=O)c4cnccn4)C3)C2)cn1 (centres undefined) | -9.96
COC[C@@]12CCC[C@@H]1CN(C(=O)Cc1ccco1)C2 | 53.08
O=C(Cc1ccc(O)c(F)c1)N1CCN(CC2CC2)[C@@H]2CS(=O)(=O)C[C@@H]21 | 30.42
c1ccc(-c2nc(CN3CCCC(Cn4cncn4)C3)cs2)cc1 (centres undefined) | -37.28
Cc1nc2n(n1)CC(Nc1nc(C(F)(F)F)nc3ccccc13)CC2 (centres undefined) | 19.12
NC(=O)C1CCN(CCCNC(=O)Nc2nccs2)CC1 | 28.14
Cc1nc2sccn2c1C(=O)N1CCc2[nH]cnc2C1 | -13.03
Cc1cccc(CN2CC[C@@H]3[C@@H]2CCN3C(=O)c2cnoc2C)n1 | -15.6
Cc1noc(C)c1CN1CC2(CCCCN2c2cncnc2)CC1=O (centres undefined) | 50.32
Cc1cnn(CCC(=O)N2CCCN(c3ccccc3C#N)CC2)c1 | -43.47
Cc1cc(NCc2cc3n(n2)CCCN(S(C)(=O)=O)C3)ncn1 | -14.84
